Assay outcomes as filed in PubChem BioAssay.
A selection: hits, their analogues and other compounds. The true share with any hit is near 4.1%.
AmpC inh no detg: qHTS Inhibitors of AmpC Beta-Lactamase (assay without detergent) | P00811 | AmpC nitrocefin hydrolysis, absorbance 480 nm, 0.0001% Triton | hit rate 0.52% among 330,000 | Potency, µM (series often up to 57.1 µM), hits mostly inhibitors; also: nearly all actives have a fitted effect of over 20% in size
Target sequence (P00811 whole entry, looked up): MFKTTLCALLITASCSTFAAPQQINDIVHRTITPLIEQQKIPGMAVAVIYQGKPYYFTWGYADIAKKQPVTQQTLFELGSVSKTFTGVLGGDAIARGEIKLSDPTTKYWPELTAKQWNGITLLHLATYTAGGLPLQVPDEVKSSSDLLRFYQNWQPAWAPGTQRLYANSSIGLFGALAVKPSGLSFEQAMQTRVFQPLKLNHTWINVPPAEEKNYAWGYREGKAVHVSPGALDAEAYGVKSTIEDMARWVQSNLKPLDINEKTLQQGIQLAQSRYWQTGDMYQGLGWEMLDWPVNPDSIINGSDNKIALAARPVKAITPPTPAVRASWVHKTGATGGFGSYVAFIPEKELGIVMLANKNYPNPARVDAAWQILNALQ
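20 mM phosphate pH 7.0 + 0.01% (detergent screen) or 0.0001% Triton X-100; 5.3 nM AmpC reagent; cpd preinc 15 min RT; nitrocefin (800 uM stock) to start; A480 q20 s × 4 min; Activity was normalised to no-enzyme and no-compound control wells.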
AmpC inh detg: qHTS Inhibitors of AmpC Beta-Lactamase (assay with detergent) | P00811 | AmpC hydrolysis of nitrocefin, absorbance 480 nm, 0.01% Triton | Potency, µM (top dose mostly 114 µM), hits mostly inhibitors | hit rate 0.041% among 370,000; also: nearly all actives have a fitted effect of over 25% in size
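AmpC (5.3 nM in the dispensed reagent) in 20 mM phosphate pH 7.0 with 0.01% (detergent screen) or 0.0001% Triton X-100 was preincubated with compounds for 15 min at room temperature. Nitrocefin was then added from an 800 uM solution, and hydrolysis was followed at 480 nm.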
AMA1 RON2 block: qHTS for Inhibitors of AMA1-RON; Towards Development of Antimalarial Drug Lead: Primary Screen | Plasmodium falciparum AMA1 (3D7) - RON2 peptide interaction | AlphaScreen AMA1-biotinylated RON2 peptide binding | Potency, µM (doses to about 58.2 µM), usual class: inhibitors | hit rate 0.2% among 360,000; also: nearly all actives have a fitted effect of over 45% in size
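AMA1 (3D7) with his tag at 25 nM final met compounds first, then biotinylated RON2 peptide at 25 nM; detection used donor plus acceptor beads, 10 µg/mL apiece, read by AlphaScreen after 30 min at room temperature.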
FMDV antiviral: High Throughput Screening for Foot and Mouth Disease Virus Antivirals; AID 1159524, 2015; Potency, µM (doses to about 57.9 µM), usual class: inhibitors; hit rate 1.2% among 410,000; FMDV antiviral cell-based qHTS; calls by dose curve; tested in HEK293T cells; also: read-out not given here; nearly all actives have a fitted effect of over 45% in size
Sm TGR inh: qHTS Assay for the Inhibitors of Schistosoma Mansoni Peroxiredoxins. Schistosoma mansoni thioredoxin glutathione reductase (TGR), Q962Y6. purified TGR, DTNB reduction, TNB absorbance 405 nm. Potency, µM (highest dose often 114 µM), actives largely listed as inhibitors. hit rate 3% among 360,000; also: nearly all actives have a fitted effect of over 60% in size
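Kinetic colorimetric format: TGR-catalysed, NADPH-driven DTNB reduction monitored via TNB absorbance. Enzyme dispensed at 20 nM; compound exposure 15 min at room temperature before reaction start.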
Of the large screens only hits and unclear results are named; the others gave an inactive call. Unless noted, calls follow the shape of the dose curve; as a rule, active = well fitted curve in the direction sought with a large enough effect; inconclusive = small, poorly fitted or top-dose-only effect, or another doubt; inactive = no such curve, though single readings can be large; an effect the other way counts as inactive or inconclusive.

CC(C)c1ccc(C2=NC(c3ccncc3)=Nc3ccc(F)cc3N2)cc1	none (no result: AmpC inh no detg, AMA1 RON2 block)
CCOC(=O)c1ccc(N2C(=O)C3C(C2=O)C(C(=O)c2ccc(Cl)cc2)N2CCCC32)cc1 (centres undefined)	Sm TGR inh 16µM
CCc1ccccc1NC(=O)NC1CCCCC1	none
Cc1ccc(-c2cc(-c3ccccc3[N+](=O)[O-])[nH]n2)c(O)c1	none
Cc1[nH]c2ccccc2c1/C=N/Nc1cccc(C(=O)O)c1	Sm TGR inh 45µM
CC1CCCCN1C(=O)CSc1nnc2c(n1)[nH]c1ccccc12 (centres undefined)	none
CC(c1ccon1)N(C)Cc1cn(C)nc1-c1cccc(Cl)c1 (centres undefined)	AMA1 RON2 block inconclusive, FMDV antiviral inconclusive, Sm TGR inh 28µM
Cc1ccccc1-c1nc(CNC(=O)NC2CCCCC2)c(C)o1	none (no result: AmpC inh no detg, AMA1 RON2 block)
CCOCCCNC1=C(Cl)C(=O)c2ccccc2C1=O	AMA1 RON2 block inconclusive, Sm TGR inh 1.8µM
O=C(c1ccc(S(=O)(=O)N2CCCCC2)cc1)N1CCN(CCN2C(=O)c3cccc4cccc(c34)C2=O)CC1	FMDV antiviral 16µM
Cc1cccc(NC(=O)C2CC(=O)n3ncnc3N2)c1 (centres undefined)	none
Cn1c(=O)n(CCc2ccccc2)c(=O)c2c1nc1n2CCCN1CCc1ccccc1	AmpC inh detg inconclusive, FMDV antiviral inconclusive
Cc1nc2ncccn2c1-c1csc(NCc2ccco2)n1	FMDV antiviral 35µM
COc1ccc(CCNc2nc3cc(OC)c(OC)cc3c3nc(-c4ccccc4)nn23)cc1OC	FMDV antiviral 4.5µM (no result: AmpC inh no detg, AMA1 RON2 block)
c1ccc(Nc2ccccn2)cc1	none
Cc1nc2cc(NC(=O)[C@@H]3C[C@@H](Sc4ccccn4)CN3Cc3ccc(F)cc3F)ccc2s1	none (no result: AmpC inh no detg, AmpC inh detg, AMA1 RON2 block, Sm TGR inh)
CCc1nn(Cc2cccc(F)c2)c(=O)c2cc3cc(C)ccc3n12	none (no result: AmpC inh no detg, AMA1 RON2 block)
Cc1c(C(=O)NCc2ccc(Cl)cc2)sc2nc3n(c(=O)c12)CCCCC3	Sm TGR inh 35.5µM (no result: AmpC inh no detg, AMA1 RON2 block)
Cc1nc(CN2CCN(C(=O)CC3(c4ccccc4Cl)CC(=O)N(C)C3=O)CC2)cs1 (centres undefined)	none (no result: AmpC inh no detg, AmpC inh detg, AMA1 RON2 block, Sm TGR inh)
CCOC(=O)C1CCC(CN(Cc2ccc(Cl)cc2)S(=O)(=O)c2cccc(Cl)c2C)CC1 (centres undefined)	none (no result: AmpC inh no detg, AMA1 RON2 block)
CCOc1ccc(CN(C)C(=O)[C@H](Cc2ccccc2)NC(=O)OCc2ccccc2)cc1OC	FMDV antiviral 20µM
COc1cc(=O)n2c(c1C(=O)N(C)Cc1nonc1C)CCN(Cc1c(F)cccc1F)CC2	none (no result: AmpC inh no detg, AmpC inh detg, AMA1 RON2 block, Sm TGR inh)
Cn1c(=O)n(CCc2ccccc2)c(=O)c2c1nc1n2CCCN1Cc1ccccc1	AmpC inh detg inconclusive, FMDV antiviral 20µM
COc1ccc(Cl)cc1NC(=O)c1sc(-n2nc(C)c(Cc3ccccc3)c2C)nc1C	none (no result: AmpC inh no detg, AMA1 RON2 block)
CCC(C)(NC(=O)c1ccc(=O)[nH]c1)C(=O)NC1CCCC1 (centres undefined)	AmpC inh no detg 2.8µM, AmpC inh detg inconclusive
O=C(CSc1nnc(-c2cccs2)n1CC1CCCO1)N1CCCC1 (centres undefined)	none (no result: Sm TGR inh)
COc1ccc(CCN2C(=O)N(c3cccc(C)c3)C(=O)C2CC(=O)Nc2ccccc2)cc1OC (centres undefined)	none (no result: AmpC inh no detg, AMA1 RON2 block)
O=C(NC(=S)Nc1ccccc1N1CCCCC1)c1ccco1	AmpC inh detg inconclusive, FMDV antiviral 22.4µM
C=CS(=O)(=O)c1sc(Cl)c(N2CCOCC2)c1[N+](=O)[O-]	AmpC inh no detg 28µM, AmpC inh detg inconclusive, FMDV antiviral 25µM, Sm TGR inh 0.1µM
